# KCNH2 WT inh: inhibitors of human wildtype KCNH2 potassium channel; Q12809; U2OS, BacMam KCNH2, thallium flux FluxOr; stronger effect = lower value; activity change, % at 1.84 µM; hit rate 0.37% among 340,000;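 active = maximum activity change below -70%; inconclusive = maximum activity change between -70% and -50%; inactive = maximum activity change above -50%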
#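 U2OS cells transduced with wild-type KCNH2 virus are loaded with FluxOr dye for 45 min, and thallium flux is measured in kinetic reads before and after stimulation buffer. Rate constants are normalized to DMSO controls.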
# JMJD2E inh: JMJD2E (human) inhibition; Potency, µM (titrated, usually from 57.1 µM), most hits filed as inhibitors; hit rate 1.6% among 230,000; JMJD2E catalytic domain, FDH-coupled NADH fluorescence (FDH is formaldehyde dehydrogenase); B2RXH2; active = well fitted inhibition curve with a large enough effect, not every such curve was filed as active; inconclusive = small, poorly fitted or top-dose-only effect, or another doubt; inactive = no such curve, though single readings can be large or run the other way; note: nearly all actives have a fitted effect of over 50% in size
# CtBP-E1A inh: CtBP/E1A binding inhibition; AID 651724; activity change, % (test concentration not listed); hit rate 0.49% among 340,000; AlphaScreen GST-E1A/His-CtBP binding, 1536-well; stronger effect = lower value
#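 In 5 uL wells, 23 nL compound meets equimolar GST-E1A and His-CtBP (5X stock 125 nM each) for 2 h, 37 °C. Beads (5X, 50 ug/mL) then 1 h, 37 °C, dark.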
# KCNH2 3.1 block: inhibitors of human KCNH2 3.1 potassium channel isoform; U2OS KCNH2 3.1, thallium flux FluxOr; stronger effect = lower value; activity change, % (tested at about 1.8 µM); hit rate 0.95% among 340,000;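 active = maximum activity change below -70%; inconclusive = maximum activity change from -70% to -50%; inactive = maximum activity change above -50%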;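 note: thallium influx rate constant from kinetic fluorescence after stimulation buffer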
#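 Normalized rate constant (relative to positive and negative DMSO controls) derived from a 2 min kinetic fluorescence read after stimulation; U2OS cells expressing the 3.1 isoform via virus at 1.77 x 10^8 /mL.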
# Six1-Eya2 blk: blocks human Six1 binding to Eya2 | activity change, % (no concentration beside the values) | AlphaScreen GST-Six1/His-Eya2 binding, biochemical; stronger effect = lower value | hit rate 0.56% among 360,000 | AID 651725 | Q15475+O00167
# Target sequence (O00167 whole entry, looked up): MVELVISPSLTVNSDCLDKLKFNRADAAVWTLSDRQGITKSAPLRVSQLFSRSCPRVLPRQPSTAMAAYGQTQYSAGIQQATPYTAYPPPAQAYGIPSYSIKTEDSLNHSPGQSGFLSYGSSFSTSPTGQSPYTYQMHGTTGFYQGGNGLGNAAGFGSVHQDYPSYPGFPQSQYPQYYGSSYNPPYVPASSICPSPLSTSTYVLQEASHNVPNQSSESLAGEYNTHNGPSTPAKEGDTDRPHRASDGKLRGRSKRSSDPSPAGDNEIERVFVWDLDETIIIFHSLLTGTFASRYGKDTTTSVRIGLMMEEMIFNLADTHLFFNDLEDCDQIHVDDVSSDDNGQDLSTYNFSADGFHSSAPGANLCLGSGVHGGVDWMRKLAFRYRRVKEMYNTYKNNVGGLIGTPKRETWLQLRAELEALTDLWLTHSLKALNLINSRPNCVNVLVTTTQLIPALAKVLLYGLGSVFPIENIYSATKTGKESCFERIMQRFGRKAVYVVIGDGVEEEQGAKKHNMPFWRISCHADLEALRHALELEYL
# Target sequence (Q15475 whole entry, looked up): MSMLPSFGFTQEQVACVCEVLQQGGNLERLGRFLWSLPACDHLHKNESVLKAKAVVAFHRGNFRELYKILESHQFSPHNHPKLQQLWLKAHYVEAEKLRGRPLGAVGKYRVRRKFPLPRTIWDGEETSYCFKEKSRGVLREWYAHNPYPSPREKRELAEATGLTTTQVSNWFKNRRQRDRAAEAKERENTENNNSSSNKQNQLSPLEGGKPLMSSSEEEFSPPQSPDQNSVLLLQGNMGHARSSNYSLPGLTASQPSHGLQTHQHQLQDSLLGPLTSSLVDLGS
#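 Six1/Eya2 binding was read as AlphaScreen signal after compounds were pinned into GST-Six1 plus His-tagged Eya2 (5X stock 250/500 nM) in pH 8.0 Tris/NaCl/TCEP buffer, beads added, then incubated 1 h, 37 C, dark.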
# Hits are given with their value; 0 = inactive; ? = inconclusive; - = no result given. The list is not random: actives were taken first. Their share in the collection is about 2%. Cut-off read from the data, not from the text of the source, unless noted: active = activity change below about -65%; inconclusive = mostly about -30% to -63%; inactive = weaker than that.
SMILES,KCNH2 WT inh,JMJD2E inh,CtBP-E1A inh,KCNH2 3.1 block,Six1-Eya2 blk
CCn1c(C)cc(/C=C2/NC(=O)N(c3ccccc3)C2=O)c1C,0,25.1µM,0,0,0
CC(C)CCN1CCN(Cc2cccn2-c2nccs2)CC1CCO (stereo not given),0,0,0,0,0
O=C(NC1CCCC1)C(c1ccsc1)N(C(=O)Cc1cccs1)c1ccc(F)cc1 (stereo not given),0,0,0,-76,0
COc1ccccc1NC(=O)Cc1nn(C)c(=O)c2ccccc12,0,0,0,0,0
O=C(Nc1ccc2c(c1)CCC2)C1CCN(c2c3c(nc4ncnn24)CCC3)CC1,0,0,0,0,0
Cc1ccc(C(=O)NCCN2CCN(C(=O)c3ccc(C)c(C)c3)CC2)cc1C,0,-,0,0,0
COc1ccc(/C=C(\NC(=O)c2ccc(C)cc2)C(=O)NCCCn2ccnc2)cc1OC,0,-,0,0,0
COc1ccc(C(C)=O)cc1CSc1nnc(Nc2ccccc2C)s1,0,0,0,-116.9,0
N#Cc1cccc(NC(=O)CSc2ccc3c4c(cccc24)C(=O)c2ccccc2-3)c1,-100.4,0,0,-78.4,0
COc1cc(OC)c2cc(C(=O)N/N=C/c3cccc(OC)c3O)[nH]c2c1,0,10µM,-75.5,0,?
COc1ccc(NC(=O)c2cc3ccccc3o2)cc1OC,0,-,0,0,0
Cc1ccccc1/C=C/C1=NCCN1,0,17.8µM,0,0,0
CS(C)(=O)=NS(=O)(=O)c1ccc(Cl)cc1,0,0,0,0,0
Cc1ccc(N(c2ncnc(N)c2[N+](=O)[O-])C2CCCCC2)cc1,0,0,0,-86,0
COc1cc(/C=C(\C#N)c2ccccn2)cc(OC)c1O,0,0,0,0,0
O=C(NNC(=O)C1CC(=O)N(Cc2ccccc2)C1)c1ccc(Br)cc1 (stereo not given),0,-,0,0,0
COc1ccc(N2CCN(CCNC(=O)Nc3ccc(C)c(Cl)c3)CC2)cc1,-,-,-,-89.6,0
CCCCCOc1ccc(NC(=O)CSc2cccc3cccnc23)cc1,0,?,-95,0,-92
Clc1ccc(CN2CCC(c3nc4ccc(Cl)cc4[nH]3)CC2)cc1,-96,0,0,-97,0
Clc1ccc(COn2ccnc2)cc1Cl,0,0,0,0,0
Cc1csc(NC(=O)c2cc(=O)[nH]c3ccc(S(=O)(=O)N4CCOCC4)cc23)n1,0,?,-69.9,0,?
COc1cccc(CN2CCN(C(c3ccccc3)c3ccccc3)CC2)c1O,0,-,0,-74.1,0
O=C(N/N=C/C(Cl)=C/c1ccc([N+](=O)[O-])cc1)C(=O)Nc1cccc(C(=O)O)c1,0,0,-92.1,0,?
C/C(=N\NC(=O)c1ccccn1)c1ccc(C(=O)O)s1,-,0,-,-,-
CCC(C)Sc1nnc(Cc2cc(=O)[nH]c(=O)[nH]2)n1-c1ccc(F)cc1 (stereo not given),0,0,0,0,0
SMILES,KCNH2 WT inh,JMJD2E inh,CtBP-E1A inh,KCNH2 3.1 block,Six1-Eya2 blk
O=C(O)C1C2C=CC(C2)C1C(=O)NCCCN1CCCC1=O (stereo not given),-128,-,0,0,0
COc1ccc(-n2c(C)cc(C(=O)CN3CCC(C)CC3)c2C)cc1,0,0,0,0,0
O=C(Nc1ccccc1[N+](=O)[O-])c1cc(S(=O)(=O)N2CCOCC2)cs1,0,-,0,0,0
O=C(COC(=O)c1ccc([N+](=O)[O-])s1)Nc1ncc(C(F)(F)F)cc1Cl,0,20µM,0,0,0
CCOC(=O)c1cnc(-n2nc(C)cc2C)nc1NC1CCCCC1,-104.6,0,0,0,0
COc1cccc(-c2ccc3c(c2)C2CC3CCN2C(=O)c2ccc(Cl)cc2)c1 (stereo not given),0,-,0,-,0
COc1cc2c(cc1NS(=O)(=O)N1CCCCC1)oc1ccccc12,0,?,0,0,0
O=S1(=O)N[C@H](Cc2ccccc2)COc2cc(N3CCN(Cc4ccccc4F)CC3)ccc21,-,-,0,-,0
Cc1ccc(-n2cccn2)cc1,0,0,0,0,0
c1ccc2[nH]c(NCc3ccc4c(c3)OCO4)nc2c1,-125.9,0,0,0,0
CCOC(=O)N1CCN(c2c(NCCN3CCN(Cc4ccccc4)CC3)c(=O)c2=O)CC1,0,0,0,0,0
CNC(=O)c1c(C)[nH]c(=S)c(C#N)c1-c1ccco1,0,32µM,-,0,0
O=C(COC(=O)c1ccccc1Nc1ccccc1)c1ccccc1,-269,?,0,0,0
CCCCn1c(=N)n(CCOc2ccc(C)cc2)c2ccccc21,-127.8,0,0,-111.3,0
COc1cccc(C(=O)N2CCC[C@H]2C(=O)N2CCC[C@H]2C(=O)NCc2ccc(F)cc2F)c1,-,-,0,-,0
Cc1cc(=O)c(C(=O)O)cn1Nc1ccc(F)cc1,0,0,0,-84.0,0
CC(=NNC(=S)N1CCCCC1)c1cccc(C)n1,0,-,0,0,-91.0
O=C(N/N=C/c1ccc[nH]1)c1ccccc1[N+](=O)[O-],0,0,0,0,0
O=C(N/N=C/c1cc(Cl)ccc1O)c1ccccc1Br,0,11.2µM,-90.0,0,-70.3
Cc1ccc(-n2nnc(-c3nccs3)n2)cc1,-,0,0,-,0
c1ccc(-c2cn(C[C@H]3CC[C@@H]([C@@H]4CC[C@H](Cn5cc(-c6ccccn6)nn5)O4)O3)nn2)nc1,0,-,-81.2,0,-87.4
O=C(COC(=O)/C=C/c1cccs1)Nc1ccc(F)cc1,0,-,-,0,0
Cn1cc(CN2CCc3c([nH]c4ccccc34)C2C2CCCCC2)cn1 (stereo not given),0,20µM,0,0,0
C=CC(=O)Nc1cccc(Oc2ccnc3[nH]ccc23)c1,0,-,0,0,0
Cc1ccc(-n2cccn2)c(CN2CCC(CO)(CCc3ccccc3)CC2)c1,0,0,0,-96.3,0
SMILES,KCNH2 WT inh,JMJD2E inh,CtBP-E1A inh,KCNH2 3.1 block,Six1-Eya2 blk
COc1ccc(CC2(CO)CCN(C(C)Cc3ccc(Cl)cc3)CC2)cc1 (stereo not given),-93,0,0,-93,0
Cc1cccc(NC(=S)Nc2cccc(C)n2)n1,0,0,0,-147.2,0
Nc1nnc(CC(=O)N/N=C/c2cccc([N+](=O)[O-])c2)s1,0,0,0,0,0
Cc1nnsc1C(=O)N/N=C/c1ccc2ccccc2c1O,0,22.4µM,-71.3,0,-87.2
CC1CCN(c2nnc(-c3cccs3)c3ccccc23)CC1,0,0,0,-85.0,0
CCCCN1C(=O)NC(NS(=O)(=O)c2ccc(N)cc2)(C(F)(F)F)C1=O (stereo not given),0,0,0,0,0
Cc1ccc(Nc2c(-c3ccccc3)nc3cnccn23)cc1,0,?,0,0,0
COc1ccc(/C=N/N2CCN(Cc3ccccc3)CC2)cc1,0,-,-,0,0
C=CCN(c1ccccc1)S(=O)(=O)c1cccc(C(=O)Nc2cc(C)ccn2)c1,0,-,0,0,0
Cc1ccc(N2C(=O)c3ccccc3C2C(=O)c2ccc(O)cc2O)cc1 (stereo not given),0,20µM,0,-,?
Cc1ccc(-c2cc(-c3ccco3)c3c(N)c(C(=O)NN)oc3n2)cc1,0,3.2µM,-,0,0

# Bioassay records as filed in PubChem.
